Data as given in PubChem BioAssay AID1446 (The Scripps Research Institute Molecular Screening Center, 2008).
Values joined by “and” are separate entries in the source; they are usually repeats but may differ in a detail not shown here. Identical values can stand only once. In all, about 220,000 compounds went through this assay and about 2,400 (1.1%) were called active.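 Rule for the calls: active = inhibition above the campaign mean plus 3 SD over all tested compounds (cut at about 24% in these data); inactive = the rest.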 The entries come from a sample that favours actives as a whole.

Experiment: viability loss in Ba/F3 EpoR-JAK2V617F cells – cell-based, luminescence, JAK2V617F inhibitor project, primary screen (AID 1446);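 note: cytokine-independent growth of Ba/F3 cells driven by EpoR plus mutant JAK2; 0% = DMSO-treated cells and 100% = JAK inhibitor I control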
Conditions: ATP luminescence, at 5.6 µM, hits give high values

| Structure (SMILES) | inhibition |
| --- | --- |
| Cn1c(-c2ccccc2)c[n+]2c1CCCCC2 | -3.91% (inactive) |
| O=C(CCCn1c(=O)c2sccc2n(CC(=O)NCC2CCCO2)c1=O)NCc1ccco1 (stereo unspecified) | -0.32% (inactive) |
| COc1ccc(Cn2c(=O)cc(C)[nH]c2=S)cc1 | 2.03% (inactive) |
| Cc1ccc(C(=O)C[n+]2cc(-c3ccccc3)n3c2CCCCC3)cc1 | 69.4% (active) and 87.4% (active) |
| COc1ccccc1N1CCN(CCCCOc2ccc(F)cc2)CC1 | -1.67% (inactive) |
| CCCCCCCCn1c2c(c(=N)c3c1CCC3)CCCC2 | 101% (active) |
| COc1cccc(-n2c(=O)c3c(C)c(C(=O)N(C)C)sc3n(CC(=O)NCCc3ccc(OC)c(OC)c3)c2=O)c1 | 3.31% (inactive) |
| COc1cc2c(cc1OC)C(/C=C/c1ccco1)=NCC2 | 1.51% (inactive) |
| COc1ccc([N+](=O)[O-])cc1NC(=O)COC(=O)/C=C/c1ccco1 | -0.59% (inactive) |
| COc1ccc(C2C(C(C)=O)=C(O)C(=O)N2CCc2c[nH]c3ccccc23)cc1 (stereo unspecified) | -3.16% (inactive) |
| CCn1c(/C=C/c2ccc([N+](=O)[O-])o2)nc2ccccc2c1=O | 40.5% (active) |
| CC(C)[C@@H]1NC(=O)c2cc([N+](=O)[O-])cc(I)c2NCCC[C@@H](C(=O)NC(CC(=O)O)C(N)=O)NC(=O)[C@H](CO)NC1=O (stereo partly specified) | 1.14% (inactive) |
| Oc1ccc(/C=N/Nc2ccc(C(F)(F)F)cn2)cc1O | 72% (active) |
| COc1ccccc1N=Cc1c(O)c2ccccc2oc1=O | 5.52% (inactive) |
| COc1cc(OC)c(C(=O)NC2CCCCCC2)cc1OC | 99.6% (active) |
| COc1ccccc1CNC(=O)CNC(=O)c1cn(-c2ccccc2OC)c(=O)c2ccccc12 | -3.01% (inactive) |
| Cn1c(CCN2CCCCCC2)nc2cc(NC(=O)Nc3ccccc3)ccc21 | 77.4% (active) |
| CC1CCN(S(=O)(=O)c2ccc(S(=O)(=O)NCc3cccnc3)cc2)CC1 | 0.32% (inactive) |
| C/C(=N/NC(=O)CN1CCN(S(=O)(=O)c2ccc(Br)cc2)CC1)c1ccncc1 | -1.23% (inactive) |
| COc1ccc(Cc2cc(-c3ccc(F)cc3)n[nH]c2=O)cc1 | 1.71% (inactive) |
| COC(=O)Nc1nc2ccc(Sc3ccccc3)cc2[nH]1 | 83.8% (active) |
| Cc1nc(N2CCC(C)CC2)c2c(C)c(C(=O)Nc3cc(F)ccc3C)sc2n1 | 2.17% (inactive) |
| CSc1nc(N(C)NC(=O)c2cccc(C)c2)c2ccccc2n1 | 93.6% (active) |
| Oc1ccc2ccccc2c1N=Nc1nccs1 | 98.2% (active) |
| CN(C)c1ccc(Nc2c3c4c(cccc4n(C)c2=O)C(=O)c2ccccc2-3)cc1 | 2.4% (inactive) |
| Cc1ccc2nc(C)c3c(c2c1)N(c1ccccc1)CC3 | 19.9% (inactive) |

| Structure (SMILES) | inhibition |
| --- | --- |
| COc1cc2c(cc1OC)CN(C(=O)c1ccc(S(=O)(=O)N3CCCCCC3)cc1)CC2 | 4.67% (inactive) |
| Cc1ccc(NC(=O)OCc2cncs2)cc1 | 4.29% (inactive) |
| COc1ccc(NC(=S)Nc2ccccc2Cl)cn1 | 4% (inactive) |
| CC(C)CC(COCc1ccc(Cl)cc1)N1CCN(C(=O)c2ccc(C(F)(F)F)cc2)CCC1=O (stereo unspecified) | -1.84% (inactive) |
| Cc1ccc(C(=O)NN(CCC#N)C2=NS(=O)(=O)c3ccccc32)cc1 | -4.16% (inactive) |
| CC[n+]1c(C)n(-c2ccccc2)c2ccc(NC(C)=O)cc21 | 70.6% (active) |
| COc1ccc(-c2cc(C(F)(F)F)nc(S(C)(=O)=O)n2)cc1OC | 37.9% (active) |
| Cn1c(N)c(C(=O)COC(=O)/C=C/c2ccc(OC(F)F)cc2)c(=O)n(C)c1=O | 2.97% (inactive) |
| O=C(Nc1ccc2c(c1)OCCO2)c1cnccn1 | 0.76% (inactive) |
| CC1C(=O)NC(=O)C1c1ccccc1 (stereo unspecified) | -4.47% (inactive) |
| Cc1ccc(OCC(=O)N/N=C/c2ccncc2)cc1 | -1.35% (inactive) |
| O=C(Nc1ccccc1Cl)/C(Cl)=C(\Cl)S(=O)c1ccccc1 (stereo unspecified) | 102% (active) |
| CSCCC(NS(=O)(=O)c1ccc2c(c1)oc(=O)n2C)C(=O)NCc1ccccc1 (stereo unspecified) | -3.72% (inactive) |
| CCc1nnc(NC(=O)CSc2nnnn2-c2cccc(C(C)=O)c2)s1 | -3.92% (inactive) |
| Cc1nnsc1C(=O)NCc1c(F)cccc1Cl | 1.93% (inactive) |
| CN1/C(=C\C(=O)c2cccnc2Cl)C(C)(C)c2ccccc21 | 2.48% (inactive) |
| Cc1cc(C)n(-c2cc(Oc3ccccc3)ncn2)n1 | 0.29% (inactive) |
| Cc1c(Cl)c([N+](=O)[O-])nn1CCCC(=O)NC(C)c1ccccc1 (stereo unspecified) | 0.46% (inactive) |
| CCc1ccc(CN(C)Cc2nc(Cc3ccccc3)no2)nc1 | 1.45% (inactive) |
| O=C(N/N=C/c1c[nH]c2ccccc12)c1cc2ccccc2o1 | 0.06% (inactive) |
| Cc1ccc(CNC(=O)C2CC(c3ccccc3[N+](=O)[O-])=NO2)o1 (stereo unspecified) | -5.08% (inactive) |
| CCN(CC)C(=O)Oc1ccc(Br)cc1C(=O)Nc1ccc(F)c(Cl)c1 | -0.45% (inactive) |
| COc1ccccc1-c1nc(C#N)c(N2CCC(C(N)=O)CC2)o1 | -2.39% (inactive) |
| C/C(CC(=O)NC(C)(C)C)=N\NC(=O)c1ccco1 | -1.54% (inactive) |
| CCn1c(CSCc2c(Cl)cccc2Cl)n[nH]c1=S | -2.13% (inactive) |
| Cc1nnc(N/N=C/c2ccccn2)[nH]c1=O | -4.34% (inactive) |

| Structure (SMILES) | inhibition |
| --- | --- |
| CC(=O)c1cnc(-c2ccccc2)s1 | -0.87% (inactive) |
| O=c1cc(-c2ccccc2)[nH]c2cc(F)ccc12 | 70.7% (active) |
| CC(=O)NC(=S)Nc1ccc(NC(=S)NC(=O)c2ccc([N+](=O)[O-])cc2)cc1 | -4.8% (inactive) |
| O=C1CCCN1CCCNc1ncnc2c1[nH]c1ccccc12 | -3.47% (inactive) |
| CCn1c2ccccc2c2cc(CC(N)=O)ccc21 | 2.78% (inactive) |
| COc1ccc(C2=NOC(C(=O)NCc3ccco3)C2)cc1OC (stereo unspecified) | 56.5% (active) |
| COc1ccc(-c2csc(Cc3nc(O)cs3)n2)cc1 | -2.27% (inactive) |
| Cc1ccc(OCC(=O)Nc2ccc(S(=O)(=O)Nc3ccccn3)cc2)cc1 | -2.67% (inactive) |
| Cn1nc(C(F)(F)F)cc1-c1ccc(/C=C(\C#N)C(=O)c2cccc(C(F)(F)F)c2)s1 | -2.61% (inactive) |
| OCC1(Cc2ccccc2C(F)(F)F)CCN(Cc2ccncc2)CC1 | 3.31% (inactive) |
| COc1cccc(NC(=O)CC2C(=O)NCCN2C(=S)Nc2ccc(F)cc2)c1 (stereo unspecified) | 3.64% (inactive) |
| CCc1ccc(NC(=O)N2CCN(c3ccccc3)CC2)cc1 | 0.49% (inactive) |
| Cc1ccc(-c2c[n+](CC(=O)Nc3ccccc3)c3n2CCC3)cc1 | -4.7% (inactive) |
| CC(CNS(=O)(=O)c1ccc(Br)cc1)CN(C)C (stereo unspecified) | -1.94% (inactive) |
| COc1ccc(NS(=O)(=O)c2ccc(Oc3c(C#N)cccc3C#N)cc2)cc1 | 40.8% (active) |
| CC1CCCN(S(=O)(=O)c2ccc(C(=O)Nc3nnc(-c4ccncc4)o3)cc2)C1 (stereo unspecified) | -1.33% (inactive) |
| COC(=O)c1cc2c(ccn2C)n1C | -1.58% (inactive) |
| C[C@H](NC(=O)c1ccccc1Cl)C(=O)OCCOc1cccc(Cl)c1 | -3.18% (inactive) |
| CCOC(=O)C1CCN(C(=O)/C=C/c2cc(OC)c(OC)c(OC)c2)CC1 | -2.65% (inactive) |
| C=CCNc1scc(-c2ccccc2)[n+]1CC=C | -1.89% (inactive) |
| O=C(NNc1ccccn1)c1ccc(Cl)nc1 | -0.88% (inactive) |
| CCc1cccc(NC(=O)CCNS(=O)(=O)c2cccc3nonc23)c1 | -3.57% (inactive) |
| Cc1ccc(N(C(=O)c2ccc(S(=O)(=O)N(C)C)cc2)C2C=CS(=O)(=O)C2)cc1 (stereo unspecified) | -0.1% (inactive) |
| CCCC(=O)Nc1nc2ccc(NC(=O)c3c(F)c(F)c(OC)c(F)c3F)cc2s1 | 81.8% (active) |
